Results reported in the supplement of paper PMC6555819.

Experiments:
Experiment in all cases: PBM binding z-score (relative to random genomic background probes); higher = stronger binding; sequences stand for … in GC…GCGATTGACAGCGTAGAATGAAGG
[1] = system: FXR:RXRa (NR concentration 270 nM, RXRa partner concentration 90 nM)
Method in brief: (§1)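 Binding z-scores take random background probes as their reference. They come from custom Agilent 4×180K protein-binding microarrays incubated 1 h with ligand-free nuclear receptor dimers, with antibodies against each partner (one per run) detecting binding. Scanned fluorescence was regression-normalized.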

[2] = system: LXRa:RXRa (NR concentration 270 nM, RXRa partner concentration 90 nM)
Method in brief: as §1

[3] = system: LXRa homodimer (NR concentration 270 nM)
Method in brief: as §1

[4] = system: LXRb:RXRa (NR concentration 270 nM, RXRa partner concentration 90 nM)
Method in brief: as §1

[5] = system: LXRb homodimer (NR concentration 270 nM)
Method in brief: as §1

[6] = system: PPARa:RXRa (NR concentration 270 nM, RXRa partner concentration 90 nM)
Method in brief: as §1

[7] = system: PPARg:RXRa (NR concentration 180 nM, RXRa partner concentration 90 nM)
Method in brief: as §1

[8] = system: PPARg:RXRa 270nM:90nM, anti-RXR (NR concentration 270 nM, RXRa partner concentration 90 nM)
Method in brief: as §1

[9] = system: PPARg:RXRa 30nM:10nM, anti-RXR (NR concentration 30 nM, RXRa partner concentration 10 nM)
Method in brief: as §1

[10] = system: PPARg:RXRa 90nM:30nM, anti-RXR (NR concentration 90 nM, RXRa partner concentration 30 nM)
Method in brief: as §1

[11] = system: PPARg:RXRa DBDmut IVT, anti-RXR (DBD mutation: RXRa K156A/R161A, NR concentration 270 nM, RXRa partner concentration 90 nM)
Method in brief: as §1

[12] = system: PPARg:RXRa IVT, anti-PPARg (NR concentration 270 nM, RXRa partner concentration 90 nM)
Method in brief: as §1

[13] = system: PPARg DBDmut:RXRa IVT, anti-PPARg (DBD mutation: PPARg1 K132A/R137A, NR concentration 270 nM, RXRa partner concentration 90 nM)
Method in brief: as §1

[14] = system: PPARg DBDmut IVT, anti-PPARg (DBD mutation: PPARg1 K132A/R137A, NR concentration 270 nM)
Method in brief: as §1

[15] = system: PPARg homodimer (NR concentration 180 nM)
Method in brief: as §1

[16] = system: PXR:RXRa (NR concentration 270 nM, RXRa partner concentration 90 nM)
Method in brief: as §1

[17] = system: PXR homodimer (NR concentration 270 nM)
Method in brief: as §1

[18] = system: RARa:RXR (NR concentration 270 nM, RXRa partner concentration 90 nM)
Method in brief: as §1

[19] = system: RARa homodimer (NR concentration 270 nM)
Method in brief: as §1

[20] = system: RARb:RXRa (NR concentration 270 nM, RXRa partner concentration 90 nM)
Method in brief: as §1

Sequence	PBM binding z-score [1]	PBM binding z-score [2]	PBM binding z-score [3]	PBM binding z-score [4]	PBM binding z-score [5]	PBM binding z-score [6]	PBM binding z-score [7]	PBM binding z-score [8]	PBM binding z-score [9]	PBM binding z-score [10]	PBM binding z-score [11]	PBM binding z-score [12]	PBM binding z-score [13]	PBM binding z-score [14]	PBM binding z-score [15]	PBM binding z-score [16]	PBM binding z-score [17]	PBM binding z-score [18]	PBM binding z-score [19]	PBM binding z-score [20]
GCATATAGGTAATACAAGGCGAAAGTCCGATTGT	0.229	0.00213	0.175	-0.106	-0.482	0.752	0.874	0.503	0.39	0.229	4.13	2.28	0.423	0.106	0.176	0.00476	-0.179	0.458	-0.221	-0.0161
AGAATAAGGTTACCAAAGATCAGGGAAACGCTTG	1.76	5.91	0.165	2.57	-0.0188	2.93	1.84	2.41	0.732	1.67	2.55	2.26	1.2	1.13	0.8	1.03	0.338	1.61	0.942	2.57
CCTACTGTGCCAAAAAGGTCATTGATGCCGATAA	4.4	4.59	4.4	4.55	1.59	4.73	3.18	3.69	1.41	3	3.31	3.57	0.316	0.475	3.9	4.76	2.5	5.24	2.59	3.99
CCTTACGGGTCAAGGTTATAGAACGGGTGGTACG	5.4	3.68	0.401	3	-0.0236	5.1	4.04	4.67	1.87	3.53	1.6	3.22	-0.135	-0.211	1.83	3.27	0.223	4.16	1	4.13
ATCTCTAGGTAAAGATAGTTTAGTGAATGCAAAT	0.535	0.896	0.494	0.361	0.415	0.104	0.777	0.218	0.448	0.329	1.81	2.04	1.07	0.379	0.699	0.277	0.329	-0.0138	0.933	0.0107
TAGAGTAGGTTACCAATGGGGCATTCAGCTTTCT	0.195	1.62	0.13	1.22	1.02	1.68	1.3	1.96	1.16	1.72	4.68	4.33	0.638	0.725	1.06	0.312	0.223	0.669	1.18	1.33
TAGCCTAGTTCAGATCGGGCCAGTATACGCTATA	-0.29	-0.351	-0.598	-0.308	-0.592	-0.113	-0.019	-0.325	-0.538	-0.475	0.415	0.54	-0.537	-0.978	-0.824	0.226	-0.407	0.532	-1.17	0.472
GCGACTGAGGCAAAGCAGGTTACCATAAGGTTGG	-0.391	-0.493	-0.444	-0.567	-1.32	-0.0233	0.328	-0.42	-0.736	-0.693	0.099	-0.228	-1.27	-1.26	-0.646	-0.22	-0.398	0.0827	-0.323	-0.412
TTACCAAGGTGAGATGAGGTCGTTGATCCAACTC	1.78	1.68	-0.0824	1.1	-0.44	2.03	0.772	1.32	0.775	1.01	1.15	2.16	-0.0123	0.496	0.827	5.21	0.58	2.44	0.0224	1.83
TCTTGTAGATCCAAGGTTAAGAAAGCCGAAGCCT	0.319	0.55	-0.254	0.993	-0.378	1.65	1.15	3.41	3.23	3.55	1.7	0.596	0.181	0.325	0.227	0.966	0.261	1.18	-0.206	0.88
CGTCCAAGGTCAGCAGGTCAGTGAGAGCGACGTG	5.85	4.1	0.541	2.94	-0.239	4.74	4.1	4.36	1.29	2.94	2.88	3.81	-0.522	-0.683	3.25	3.75	0.915	4.78	1.19	5.39
ATATGTAGGTTAACGGGTCATTCAGTTTGCGCAT	2.83	3.03	1.03	3.05	0.599	5.14	7.84	6.45	4.4	6.25	8.01	7.92	2.68	1.82	2.04	3.26	3.42	3.42	1.02	2.54
ACTATTAGTTGACTTAGGGCAACCGATACGACGC	0.119	0.0991	-0.0501	0.277	0.41	0.0707	0.995	0.159	0.448	0.379	-0.304	0.722	1.07	1.09	-0.697	0.217	0.409	0.353	0.643	0.958
TTACCAAGGTGAGCTGAGGTCGTTGGTCCAACTC	1.55	1.34	-0.436	0.439	-1.02	1.67	-0.467	0.63	-0.5	0.00719	1.42	1.75	-0.48	-1.25	-0.363	4.68	0.529	1.63	-1.02	1.72
CAAACTAGGTAAAGGTCAAAGTCGGTTTGTGCCA	6.46	6.21	5.75	5.55	2.15	6.23	7.83	7.43	6.03	7.54	6.36	6.65	4.01	1.08	4.48	5.72	2.28	6.09	1.6	4.99
